# HT1080NT lethal: kills 2HG-producing HT-1080-NT fibrosarcoma cells; HT-1080-NT fibrosarcoma viability, CellTiter-Glo ATP luminescence, 48 h; Potency, µM (top dose mostly 46.1 µM), for the others: top-dose activity, negative = less viability, usual class: cytotoxic; 360,000 compounds, 1.6% hits; AID 686970;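 note: NT is the 2HG producing partner of a matched IDH1 knockdown line; potency is the fitted concentration of half-maximal effect; 0% = DMSO-treated cells and -100% = media-only wells without cells; nearly all actives have a fitted effect of over 55% in size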
#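 HT-1080-NT fibrosarcoma cells (2HG-overproducing), 750 cells/well in RPMI with 5% FBS, dosed after 2 h and incubated 48 h at 37C. CellTiter-Glo luminescence normalized to DMSO and no-cell wells; concentration-response curves fitted and classed.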
# TDP1 cell CPT: growth inhibition of DT40 Tdp1-/-;hTDP1 cells with camptothecin (screen for TDP1 inhibitors) | chicken DT40 Tdp1-/-;hTDP1 cells + 20 nM CPT, ATP luminescence, 48 h | Potency, µM (highest dose often 46.2 µM), for inactives: at the highest dose activity change, negative = growth inhibition, hits mostly inhibitors | 420,000 compounds, 12% hits; note: potency is the fitted concentration of half-maximal effect; nearly all actives have a fitted effect of over 55% in size
#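 Cell growth measured by CellTiter-Glo luminescence after a minimum 48 h, 37 C compound exposure with 20 nM CPT in Tdp1-knockout DT40 cells stably expressing hTDP1, seeded 400/well; qHTS titration format.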
# TDP1 cell noCPT: qHTS for Inhibitors of human tyrosyl-DNA phosphodiesterase 1 (TDP1): qHTS in cells in absence of CPT; DT40 Tdp1-/- hTDP1 cells, no CPT, ATP luminescence, 48 h; Potency, µM (doses to about 46.2 µM), for the others: at the top dose activity change, negative = growth inhibition, most hits filed as inhibitors; 420,000 compounds, 15% hits; AID 686978, 2013; note: potency is the fitted concentration of half-maximal effect; nearly all actives have a fitted effect of over 55% in size
#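 No-CPT arm: Tdp1-/-;hTDP1 DT40 cells (400/well) plus compounds, incubated ≥48 hr at 37 °C. Readout CellTiter-Glo luminescence.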
# IL1B secr inh: inhibitors of inflammasome signaling (IL-1 beta secretion); THP-1 LPS/ATP IL-1B secretion, AlphaLISA, 16 h; active compounds read low; activity change, % at 57.5 µM; 360,000 compounds, 4.7% hits; in the data active = activity change below about -50%; inconclusive = mostly about -30% to -49%
#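 Secreted IL-1B measured by AlphaLISA bead assay after 16 h compound exposure of THP-1 cells; compounds (final up to 57.5 uM) added 1 h before LPS (250 ng/mL) and ATP (1.25 mM) stimulation; lower signal means less secretion.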
# HT1080 IDH1KD tx: HT-1080 IDH1 knockdown cell toxicity (counter line) | Potency, µM (top dose mostly 46.1 µM), for the others: top-dose activity, negative = toxicity, actives largely listed as cytotoxic | HT-1080 IDH1 knockdown viability, ATP luminescence, 48 h | 360,000 compounds, 2% hits;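 note: potency is the fitted concentration of half-maximal effect; 0% = DMSO wells and -100% = cell-free medium wells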
#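 Assay cells: HT-1080 with IDH1 knockdown, 750 per well, RPMI/5% FBS. Exposure: 48 h at 37 °C following 2 h pre-incubation. Read: CellTiter-Glo luminescence; fitted concentration-response, curve class assigned.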
# uPA generation: cell surface uPA generation inhibition; cell surface uPA generation assay, qHTS; Potency, µM (highest dose often 38.3 µM), without a hit: at the top dose activity change, negative = inhibition, actives largely listed as inhibitors; 330,000 compounds, 0.31% hits; AID 540303; active = well fitted inhibition curve with a large enough effect; inconclusive = small, poorly fitted or top-dose-only effect; inactive = no such curve, though single readings can be large or run the other way; tested in mouse RAW 264.7 cells; note: potency is the fitted concentration of half-maximal effect; nearly all actives have a fitted effect of over 55% in size
# Starred values were filed as active, the others as inactive; i = inactive; ? = inconclusive; . = no result given; [ ] = another dose, or the depositor's remark. Compounds with a hit are over-represented: about 19% of the library has one in this group of screens. Unless noted, calls come from the whole dose curve; as a rule, active = well fitted curve in the direction sought with a large enough effect; inconclusive = small, poorly fitted or top-dose-only effect, or another doubt; inactive = no such curve, though single readings can be large; an effect the other way counts as inactive or inconclusive. Unless noted, % is set by controls: 0 for no effect and ±100 for the full control effect.
SMILES,HT1080NT lethal,TDP1 cell CPT,TDP1 cell noCPT,IL1B secr inh,HT1080 IDH1KD tx,uPA generation
Oc1ccc(Cl)cc1N=Nc1ccccc1,17.9%,-21.5%,-27.7%,8.8,16.7%,14.2%
COc1ccc2c(c1)oc(=O)c1c3ccccc3[nH]c21,0.4%,?,?,0.0,3.5%,?
COc1ccccc1-c1nnc(Sc2nc([N+](=O)[O-])nn2C)o1,12.6µM*,?,16.4µM*,-100.1*,3.98µM*,.
Cc1nc(NC(=O)c2c(-c3ccccc3Cl)noc2C)sc1C,0.1%,16.4µM*,?,61.7,-15.9%,8.6%
O=C(CN(Cc1ccc(F)cc1)C(=O)CCC(=O)Nc1ccccn1)NCc1ccc(F)cc1,11.6%,-16.9%,?,-5.1,-8.9%,0.5%
COc1ccc(CNC(=O)c2ccc(-n3ccnc3)c3ccoc23)cc1OC,2.1%,18.4µM*,?,-15.7,-4.3%,.
CC(=O)c1ccc(N2CCN(C(=O)c3cc(-c4cccnc4)nc4ccc(Br)cc34)CC2)cc1,-14.4%,?,18.4µM*,-10.7,1.9%,-6.2%
COc1ccccc1CNC(=O)CCc1c(C)nc2c(c(C)nn2-c2ccc(C)c(C)c2)c1C,.,6.5%,-2.6%,.,.,.
O=C(/C(=C/O)N=Nc1ccccc1Cl)c1ccccc1,13µM*,?,?,-99.0*,14.6µM*,-2.4%
Cc1ccc(C(=O)N2CCCC(CCC(=O)N3CCN(c4ccccn4)CC3)C2)cc1 (configuration not stated),-7.0%,?,?,?,0.3%,11.1%
Cc1cccc(C)c1NC(=O)CN(C)S(=O)(=O)c1ccc2c(c1)n(C)c(=O)c(=O)n2C,.,-7.3%,-10.6%,.,.,.
COc1ccc(NC(=O)Cn2c(=O)c3cccn3c3ccccc32)cc1,.,?,-26.6%,.,.,.
CC(C)(C)c1ccc(OCCNCc2ccccc2)cc1,?,?,?,-93.0*,16.4µM*,-1.7%
CCOc1cc(/C=C2/C(=N)N3C(=NC2=O)SN=C3S(C)(=O)=O)ccc1OS(=O)(=O)c1ccccc1,-0.5%,?,20.6µM*,-4.7,-2.4%,18.5%
COc1ccccc1N(Cc1ccccc1)S(=O)(=O)c1cccc(C(=O)Nc2ccc(C(C)=O)cc2)c1,-10.9%,-5.4%,?,42.1,-9.6%,-4.6%
Cc1cccc(C)c1NC(=O)CN(C)C(=O)C1CC(=O)N(c2cccc3ccccc23)C1 (configuration not stated),1.3%[9.24 µM],-0.5%,3.1%,14.9,13.2%,-11.3%
COc1ccc(OC)c(Nc2nc(-c3ccncc3)nc3ccccc23)c1,5.3%,18.4µM*,7.31µM*,34.1,-10.8%,1.4%
S=C(NCCN1CCOCC1)Nc1ccccc1Cl,-0.7%,-3.3%,1.0%,i,0.4%,-6.5%
O=C(CCS(=O)(=O)c1ccc(Br)cc1)Nc1ccc(Br)cc1F,2.7%,1.3%,-3.4%,-0.5,5.1%,-0.5%
COc1ccc(C(=O)NC(=S)NNC(=O)COc2ccccc2)cc1,?,14.6µM*,?,71.0,?,-3.3%
Cc1nn(-c2ccccc2)c2c1cc1c(=O)n(C)c(=O)nc-1n2-c1cccc(Cl)c1,.,-0.1%,-22.7%,.,.,.
Cc1c(/C=C/C(=O)c2ccccc2O)cnn1C,?,-26.4%,?,18.0,17.0%,-0.7%
Cc1sc2ncn(CC(=O)N3CCOCC3)c(=O)c2c1-c1ccccc1,1.7%,?,-17.2%,8.2,9.7%,-4.5%
Cc1cccc(NC(=O)C2CC(=O)n3cnnc3S2)c1 (configuration not stated),-2.2%,4.61µM*,5.8µM*,-6.9,0.4%,-6.3%
O=[N+]([O-])c1ccc(Nc2nc(N/N=C\c3ccc4c(c3)OCO4)nc(N3CCCCC3)n2)cc1,-14.9%,20.6µM*,16.4µM*,?,-5.0%,0.3%
